Results on 13 compounds are retold here after PubChem BioAssay (NCI).

Compounds without any hit were thinned out: in the full panel of roughly 83,000, 20% have a hit.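 Testing used 96-well plates and a 48-hour single-concentration exposure. Example: -40 means 40% of the starting cells died.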 Unmarked numbers belong to inactive results. Active and inactive are the calls of the source. The calls were made as follows: active = growth percent below 10; inactive = the rest.

For the experiment, the system named is CAKI-1 renal. Description: NCI-60 one-dose screen, 48 h (100 = growth as untreated, 0 = no growth, -100 = all killed). To be noted: 10 µM.
Take `O=C(Nc1ccc(OCC(=O)c2ccc(Cl)cc2)cc1)Nc1ccc(Cl)c(C(F)(F)F)c1`: the growth was 41.1%.
For `Cc1ccc2sc3c(c2c1)Oc1nc[nH]c(=O)c1C3c1cccc(F)c1` (stereo not drawn) the value was 83.2%; for `Cc1cc(N=C2NC(=O)/C(=C/c3cc(C(C)(C)C)c(O)c(C(C)(C)C)c3)S2)n[nH]1`, 12.4%; for `COc1ccc(C2c3sc4ccc(C)cc4c3Oc3nc[nH]c(=O)c32)cc1` (stereo not drawn), 60%.
For `COc1cccc(C(=O)CSc2nc(-c3ccc(OCc4ccccc4)c(OC)c3)c(C#N)c(=O)[nH]2)c1` the value was 90.8%.
As for `Cc1ccc(COc2ccc(NC(=O)Nc3ccc(Cl)c(C(F)(F)F)c3)cc2)cc1`, the figure is 61.7%; as for `CC(C)(C)c1cc(/C=C2\S/C(=N/c3ncn[nH]3)NC2=O)cc(C(C)(C)C)c1O`, 19.6%.
For the compound `Cn1cc(/C=C(/SS/C(=C/c2cn(C)c3cccc(C(=O)O)c23)C(=O)O)C(=O)O)c2c(C(=O)O)cccc21`, the growth was 87.9%.
For `COc1ccc(C(=O)COc2ccc(NC(=O)Nc3ccccc3)cc2)cc1` the value was 72.7%.
For `CCn1c(SCC(=O)Nc2ccc(-c3nc4ccccc4[nH]3)cc2)nc2ccccc2c1=O` the value was -99.2% (active).
For `O=C(Nc1ccc(OCc2ccc(F)cc2)cc1)Nc1ccc(Cl)c(C(F)(F)F)c1` the value was 2.77% (active); for `O=C(CC(=O)Nc1ccc(Oc2ncnc3scc(Nc4n[nH]c(=S)s4)c23)cc1)Nc1ccc(Br)cc1`, 88.8%; for `COc1ccc(C(=O)COc2ccc(NC(=O)Nc3ccc(Cl)c(C(F)(F)F)c3)cc2)cc1`, 27.2%.
